High-throughput results (PubChem BioAssay)
Most compounds without a hit are left out; they make up all but 20% or so of the library.
HCMV inh = inhibitors of human cytomegalovirus; HFF cells, HCMV-luciferase reporter, 72 h; active compounds read low; activity change, negative = inhibition, % at 57.5 µM; 4.5% of 410,000 active; in the data active = activity change below about -60%; inconclusive = no clear call, values can overlap the other calls; inactive = above about -39%; also: % is scaled to controls: 0 for no effect and ±100 for the full control effect
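Two-dose cell screen: HFF monolayers treated with compounds and infected with luciferase-expressing HCMV at 1 PFU/cell, 72 h at 37C, then lysed for luciferase measurement.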
Shiga toxin inh = blocks Shiga toxin action in Vero cells; inhibition, % at 38.7 µM; Vero cells, Shiga toxin protein synthesis inhibition reporter; 9.2% of 290,000 active; in the data active = inhibition mostly above about 28%, no sharp cut-off; inactive = mostly below about 43%; also: 0% is about no effect
Pf growth 96h = P. falciparum growth inhibition at 96 hour, primary screen for plastid delayed-death inhibitors. P. falciparum luciferase reporter growth, 96 h. Potency, µM (top dose mostly 28.7 µM), inactives show at the highest dose activity change, negative = inhibition, actives largely listed as inhibitors. 6.9% of 320,000 active; also: potency is read from the fitted curve at half-maximal effect; % is scaled to controls: 0 for no effect and ±100 for the full control effect
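Infected RBCs, 2% Hct / 0.05% parasitemia final; luciferase-reporter P. falciparum; cpd 96 h, 37 C, 5% CO2; luciferase detection reagent; luminescence.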
Pf growth 48h = P. falciparum growth inhibition at 48 hours (one generation) | P. falciparum luciferase growth in erythrocytes, 48 h | Potency, µM (top dose mostly 28.7 µM), for inactives: at the top dose activity change, negative = inhibition, usual class: inhibitors | 5.9% of 310,000 active; also: potency is read from the fitted curve at half-maximal effect; % is scaled to controls: 0 for no effect and ±100 for the full control effect
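Erythrocytes infected with P. falciparum carrying an integrated firefly luciferase reporter (2% hematocrit, 0.1% parasitemia final) were exposed to compounds in RPMI 1640 with 0.5% Albumax at 37 C, 5% CO2. Growth inhibition was scored as reduced luminescence.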
Cycloheximide cs = counter-screen for Shiga toxin inhibitors: cycloheximide protein synthesis inhibition. AID 2314. cell reporter, cycloheximide protein synthesis inhibition counterscreen. 12% of 300,000 active. max response, %; in the data active = max response mostly above about 13%, no sharp cut-off; inactive = mostly below about 14%; also: read at 38.3 µM for the half of the compounds with a filed dose; 0% is about no effect
An asterisk follows results filed as active; ? = inconclusive; . = no result shown; [ ] = remark or other dose. Unless noted, calls follow the shape of the dose curve; as a rule, active = well fitted inhibition curve with a large enough effect; inconclusive = small, poorly fitted or top-dose-only effect, or another doubt; inactive = no such curve, though single readings can be large or run the other way.

SMILES	HCMV inh	Shiga toxin inh	Pf growth 96h	Pf growth 48h	Cycloheximide cs
CCc1ccc(CN(C(=O)c2cc(=O)c3ccc(C)cc3o2)C2CCS(=O)(=O)C2)cc1 (centres undefined)	-33.8	.	.	.	.
CCN(Cc1ccccc1)S(=O)(=O)c1ccc(F)c(C(=O)Nc2cc(C(F)(F)F)ccc2Cl)c1	-9.4	.	.	.	.
CC(C)CC(=O)Nc1ccc(F)c(Cl)c1	-34.8	19.1	-12.9%	15.3%	1.5
N/C(=N\OC(=O)c1ccccc1Cl)c1ccncc1	-99.5*	71.5*	93.8%	-22.4%	16.6*
Cc1c(Cl)cccc1NC(=S)NCCc1ccc(F)cc1	?	13.4	13.1µM*	?	2.5
CCOC(=O)N1CCN([N+]([O-])=NOc2cc(O/N=[N+](\[O-])N(CC)CC)c([N+](=O)[O-])cc2[N+](=O)[O-])CC1	.	-8.5	.	.	-3.0
COc1cc(C2c3c(oc4ccccc4c3=O)C(=O)N2c2ccc(C)cn2)ccc1O (centres undefined)	?	13.5	14.7µM*	9.2%	8.2
O=C(COc1ccccc1-c1ccccc1)NCc1cccc(Cl)c1	?	-6.1	13.1µM*	?	0.1
CCCc1nnc(NC(=O)CCC(=O)N2CCN(CCOC(c3ccccc3)c3ccccc3)CC2)s1	8.7	-19.2	?	10.4µM*	1.4
N#Cc1ccccc1Cn1c(=O)oc2ccccc21	39.6	1.1	9.1%	17.0%	7.1
CC(C)(C)C(=O)NC(=S)Nc1cc(C(=O)O)ccc1Cl	-60.8*	5.3	0.7%	6.5%	8.5
O=C(COc1coc(CN2CCc3ccccc3C2)cc1=O)Nc1ccc([N+](=O)[O-])cc1	0.1	.	?	?	.
O=C(COc1ccccc1)Nc1ccccc1OCc1cc(=O)n2ccccc2n1	1.0	.	.	.	.
CC(C)(C)c1ccc(C(=O)Nc2ccc(N3CCOCC3)cc2)cc1	-78.5*	-5.9	?	.	-2.3
COC(=O)c1ccc(Cn2nnc3sc4c(c3c2=O)CCCC4)cc1	69.5	.	.	.	.
CCc1cccc(CC)c1NC(=O)CN1CCN(c2ccccc2)CC1	-14.3	-27.6	-0.6%	-19.0%	-5.2
CC(=O)N1CCN(Cc2nc3cc(NC(=O)COc4ccccc4)ccc3n2C)CC1	1.3	-2.5	72.4%	0.9%	-1.5
CCOC(=O)c1cc(C)sc1NC(=O)CSC1=NCCS1	-14.4	-20.6	9.28µM*	?	-5.5
O=C(NC(=S)Nc1ccc(N2CCCCC2)cc1)c1ccc2c(c1)OCCO2	?	97.7*	73.4%	131.2%	58.2*
Cc1ccc(-n2nnnc2SC(C(=O)c2c[nH]c3ccccc23)c2ccccc2)cc1 (centres undefined)	-6.9	-9.0	1.47µM*	?	-1.8
Cc1cc(S(=O)(=O)NCc2ccccc2)ccc1OCC(=O)NCc1ccccn1	29.6	-10.2	9.28µM*	-6.1%	-1.9
Cc1ccccc1-n1c(SCC(=O)O)nc2sc3c(c2c1=O)CCCC3	31.4	2.4	?	5.9%	-9.2
CC(C)(C)CC(C)(C)c1cc(Cc2cc(C(C)(C)CC(C)(C)C)cc(-n3nc4ccccc4n3)c2O)c(O)c(-n2nc3ccccc3n2)c1	.	.	2.9%	-5.1%	.
Cc1ccccc1OCC(=O)Nc1ccccc1-c1ccccc1NC(=O)COc1ccccc1C	-11.8	-4.0	9.28µM*	8.28µM*	-5.0
COCCNC(=O)C1CCCN(C(=O)/C=C/c2ccccc2)CC1 (centres undefined)	23.4	.	.	.	.
SMILES	HCMV inh	Shiga toxin inh	Pf growth 96h	Pf growth 48h	Cycloheximide cs
COc1ccc2[nH]cc(CCNC(=O)c3ccccc3Cl)c2c1	-83.8*	22.7	11.8%	38.0%	1.6
Cc1c(C(=O)O)sc(=S)n1-c1ccc(Cl)cc1	?	-2.5	-5.0%	-9.3%	-0.5
O=C(COC(=O)Cc1c(Cl)cccc1Cl)NCc1ccccc1	-67.9*	.	.	.	.
CCn1cc(C2=NOC(C(=O)Nc3cc(C)nn3-c3ccccc3)C2)c(C)n1 (centres undefined)	-3.9	-11.7	19.3%	-15.1%	-2.5
O=c1oc2ccccc2n1Cc1ccccc1Cl	-3.2	-3.5	4.65µM*	3.9%	-1.2
Cc1c(Cl)sn(-c2ccc(Cl)cc2)c1=O	-100.8*	92.4*	?	?	35.3*
Cc1ccccc1C(=O)O/N=C(\N)c1ccncc1	18.4	53.2*	?	-28.6%	61.3*
CCNC(=S)NNC(=O)Nc1ccccc1	68.8	-10.0	10.7%	.	-1.9
CCCc1nnc(NC(=O)CCC(=O)N2CCN(S(=O)(=O)c3ccc(C)cc3)CC2)s1	0.0	53.0*	-4.6%	-24.5%	21.0
C[N+]12CCCC[C@@H]1CCC(=C(c1cccs1)c1cccs1)C2 (some centres undefined)	.	.	-9.0%	4.26µM*	.
COc1cccc(C(=O)O/N=C(\N)c2ccncc2)c1OC	-36.0	26.9*	65.7%	0.0%	35.2*
CCOC(=O)c1sc2ccccc2c1S(=O)(=O)Nc1ccc(N(C)C)cc1	-20.1	.	.	.	.
Cc1ccc2c(c1)C1CN(C)CCC1N2C(=O)Nc1ccc(Cl)cc1 (centres undefined)	-9.8	53.0	10.4µM*	10.4µM*	9.6
CCOC(=O)NC1(Nc2ccc(Cl)cn2)Oc2ccccc2O1	.	34.3	?	26.5%	8.1*
COc1ccc(-n2nnnc2CNC(=O)C(=O)c2c[nH]c3ccccc23)cc1	-13.4	.	9.9%	?	.
COc1ccc(Cc2nnc(NC(=O)CS(=O)(=O)c3ccc(C)cc3)s2)cc1OC	9.4	-3.9	-17.6%	-27.2%	-3.7
CCn1cc(C2=NOC(C(=O)Nc3ccc4c(c3)OCO4)C2)c(C)n1 (centres undefined)	-37.0	12.2	0.522µM*	?	9.3
CC(C)Oc1ccc(Nc2cc3c(cn2)cc(-c2cccnc2)n3C)cc1	-6.4	.	.	.	.
CSc1ccccc1NC(=O)Nc1cccc(Cl)c1	-16.3	83.9*	.	-16.5%	40.8*
CC(C)(C)C(=O)NC1CCN(CC(=O)Nc2ccc3c(c2)OCO3)CC1	33.7	-1.4	-14.7%	-7.9%	-0.5
O=C(OCc1c(Cl)cccc1Cl)c1ccncc1	-14.2	-9.5	11.7µM*	?	-2.2
OCC(O)/C=N/Nc1nc(Nc2ccccc2)nc(Nc2ccccc2)n1 (centres undefined)	-22.1	6.1	-6.7%	.	9.0
CCN(CC)S(=O)(=O)c1ccc(C(=O)NCCOC(=O)c2ccc(F)cc2F)cc1	13.9	15.7	?	-39.4%	5.3
CSc1ccccc1NC(=O)Nc1ccc(F)c(Cl)c1	-23.0	60.8*	?	56.6%	34.2*
CCOC(=O)C1(C)CCCCCN1C(=O)c1csnn1 (centres undefined)	25.1	.	.	.	.
COc1ccc(NC(=O)CN2CCC(C(N)=O)(N3CCCCC3)CC2)c(OC)c1	14.8	-1.8	0.0%	-23.6%	-1.3
